SMILES strings stand for the structures.

A short description of the first test: COS7 lysate on small-molecule microarray, probe aHis, 635 nm (AID 1123).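 Note: z-score combines 667nm fluorescence intensity with signal-to-noise per printed compound spot.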 The following applies: COS7 cell lysate, fluorescence, higher = more signal.
In turn, `CN(C)CCCCNC(=O)[C@H]1C[C@H]2C(=O)N[C@@H](CCCCN(C)C)C(=O)N2[C@H]1c1cccc(OCCO)c1` had a composite z-score of 2.21.
Still for that read-out and setting: under `COC(=O)C1(Cc2ccccc2)C=C2C(=C(C(C)C)C(=O)C2C)CN1` (configuration not stated) stands 1.62.
Consider `[N-]=[N+]=NCc1ccccc1C[C@@]1(C(N)=O)N=C(c2ccc(OCCCO)cc2)O[C@@H]1c1ccccc1CN=[N+]=[N-]`, for which the composite z-score turned out to be 1.5.
Still for that read-out and setting: to `C=CCNC(=O)[C@@H]1[C@H]2C(=O)O[C@H](c3ccccc3)[C@H](c3ccccc3)N2[C@H](c2ccccc2OCCO)[C@@]12C(=O)N(C(=O)OCCOC)c1ccc(C#CC3=CCCCC3)cc12` belongs 1.76; to `[N-]=[N+]=NCc1ccccc1C[C@@]1(C(=O)NCCN2CCOCC2)N=C(c2ccc(OCCCO)cc2)O[C@@H]1c1ccccc1N=[N+]=[N-]`, 1.6; to `O=C1OCC=C[C@H]2OC34C=CCN(c5ccc(Cl)cc5)C(=O)[C@H]3N(CCCCCO)C(=O)[C@@H]4[C@@H]12` (some centres not stated), -0.347.
The compound `CN(C)C(=O)[C@]1(CCC(=O)OC(C)(C)C)N=C(c2ccc(OCCCO)cc2)O[C@@H]1c1ccccc1` showed a composite z-score of 3.06.
For the compound `CCCNC(=O)[C@@]1(c2ccc([N+](=O)[O-])cc2)CC(=O)N(C2CCCCC2)[C@@H]1c1ccc(CO)cc1I`, the composite z-score stood at 1.73.
Still for that read-out and setting: under `COC(=O)C[C@H]1O[C@]2(C(=O)N(C)c3ccccc32)[C@@H](C)[C@@H]1[Si](C)(C)c1ccc(C)cc1` stands 0.311; under `COCCOC(=O)N1C(=O)[C@@]2(c3cc(C#CC4(O)CCCCCC4)ccc31)[C@H](c1ccccc1OCCO)N1[C@H](c3ccccc3)[C@H](c3ccccc3)OC(=O)[C@H]1[C@@H]2C(N)=O`, 0.994; under `CO[C@H]1O[C@H](CO)[C@@H](OC(=O)c2ccc(Br)cc2)[C@@H]2OC(=O)[C@@H](Cc3ccc4ccccc4c3)C/C=C/C[C@H](Cc3ccc4ccccc4c3)C(=O)O[C@@H]12`, 1.93.
In the case of `COCCCNC(=O)[C@]1(Cc2ccccc2N=[N+]=[N-])N=C(c2ccc(OCCCO)cc2)O[C@@H]1c1ccccc1N=[N+]=[N-]`, the composite z-score was 2.33.
On the same count and under the same terms, under `C=CCOC(=O)[C@H]1[C@@H]2C(=O)O[C@@H](c3ccccc3)[C@@H](c3ccccc3)N2[C@@H](c2ccc(OCCOC(=O)[C@H]3C[C@H]4C(=O)N[C@@H](CCCC[N+](C)(C)C)C(=O)N4[C@H]3c3cccc(OCCO)c3)cc2)[C@]12C(=O)Nc1ccc(I)cc12` stands 0.365; under `COc1ccc(NN2C(C(O)c3ccco3)C=CC3C(=O)N(C4CCCCC4)C(=O)C32)cc1` (configuration not stated), 1.44.
Take `O=C1NC(=O)C2C1C=CC(C(O)c1ccc(Br)cc1)N2Nc1ccccn1` (configuration not stated): the composite z-score is 0.991.
In turn, `C[C@]1(C(=O)O)c2ccccc2C(=O)N(Cc2ccccc2)[C@H]1c1ccc(CO)cc1` showed a composite z-score of 0.096.
With `COCCOC(=O)N1C(=O)[C@@]2(c3cc(C#CC4(O)CCCCCC4)ccc31)[C@H](C(N)=O)[C@H]1C(=O)O[C@H](c3ccccc3)[C@H](c3ccccc3)N1[C@@H]2c1ccc(O)cc1`, the composite z-score turned out to be 1.27.
`CCN(CC)c1ccc(N2CC=CC34O[C@@H]5/C=C\CCC(C)OC(=O)C5[C@H]3C(=O)N(CCO)[C@@H]4C2=O)cc1` (some centres not stated): the composite z-score amounted to 1.87.
Turning to `CCOC(=O)C[C@H]1[C@H](OC(=O)c2ccccc2-c2ccccc2)[C@@H](NC(=O)CC(C)C)c2cc(OCCCO)ccc2N1C(=O)c1ccc2ccccc2n1`, the composite z-score is 0.578.
Compound `O=C1O[C@@H](c2ccccc2)[C@@H](c2ccccc2)N2[C@@H](c3ccccc3OCCO)[C@]3(C(=O)Nc4ccc(C#CC5=CCCCC5)cc43)[C@@H](C(=O)NC[C@H](O)c3ccccc3)[C@H]12` had a composite z-score of 0.363.
Turning to `C=CCOC(=O)[C@@H]1[C@H]2C(=O)O[C@H](c3ccccc3)[C@H](c3ccccc3)N2[C@H](c2ccc(OCCOC(=O)[C@H]3C[C@H]4C(=O)N[C@@H](CC(C)C)C(=O)N4[C@H]3c3ccc(O)cc3)cc2)[C@@]12C(=O)Nc1ccc(I)cc12`, the composite z-score is 2.3.
`NCCCCCCNC(=O)[C@H]1C[C@H]2C(=O)N[C@@H](Cc3ccccc3)C(=O)N2[C@H]1c1ccc(O)cc1` showed a composite z-score of 0.734.
Regarding `O=C1OCC=C[C@H]2OC34C=CCN(Cn5nnc6ccccc65)C(=O)[C@H]3N(CCCCCCO)C(=O)[C@@H]4[C@@H]12` (some centres not stated), the composite z-score was determined as 0.718.
`COc1ccc([Si](C)(C)[C@H]2[C@H](CCn3cc([C@H](O)c4ccccc4)nn3)O[C@@]3(C(=O)N(Cc4ccc(N5CCC5=O)cc4)c4ccccc43)[C@@H]2C)cc1` had a composite z-score of 0.418.

A further test can be described thus: compound binding in COS7 lysate, probe aLAP1, primary screen, cell lysate, small-molecule microarray (AID 1124).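 Note: lysate comes from COS7 cells expressing LAP1 and is applied at 0.3 µg/mL; score merges spot fluorescence near 667 nm with signal-to-noise over triplicate slides.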 The following applies: probe aLAP1, fluorescence, higher = more signal.
`[N-]=[N+]=Nc1ccccc1[C@H]1OC(c2ccc(OCCCO)cc2)=N[C@@]1(CCS(=O)(=O)c1ccccc1)C(=O)N1CCCCC1` gave a composite z-score of 0.0866.
As for `CN(C)CCCNC(=O)[C@@H]1c2ccccc2C(=O)N(CC23CC4CC(CC(C4)C2)C3)[C@H]1c1ccc(CO)cc1`, the composite z-score is 2.1.
Consider `COC(=O)[C@]1(CCS(=O)(=O)c2ccccc2)N=C(c2ccc(OCCCO)cc2)O[C@@H]1c1ccccc1CN=[N+]=[N-]`, for which the composite z-score was 0.472.
The same measure, in the same setting: under `O=C(NC1CC1)[C@@H]1c2ccccc2C(=O)N(Cc2ccccc2)[C@H]1c1ccc(CO)cc1` stands 1.36; under `COC(=O)C1(Cc2ccccc2)C=C2C(=C(c3ccccc3)C(=O)C2C)CN1` (configuration not stated), 0.906.
In turn, `NC(N)=NCc1cn(CCc2c[nH]c3ccccc23)nn1` returned a composite z-score of 0.262.
`CC(=O)n1cc(C(O)C2C=CC3C(=O)N(c4ccccc4)C(=O)C3N2Nc2ccccc2)c2ccccc21` (configuration not stated) displayed a composite z-score of 0.697.
Turning to `CC(C)C(O)C1C=CC2C(=O)N(C)C(=O)C2N1N(c1ccccc1)c1ccccc1` (configuration not stated), the composite z-score is -0.37.
`C=C(CCCC)/C(=C/C[C@@H](OC(C)=O)c1ccc(CO)o1)c1cc(C(=O)OC)ccc1OC` showed a composite z-score of 0.557.
For the compound `COCCOC(=O)N1C(=O)[C@@]2(c3cc(C#Cc4ccc(OC)cc4)ccc31)[C@H](C(=O)N1CCCCCCC1)[C@H]1C(=O)O[C@H](c3ccccc3)[C@H](c3ccccc3)N1[C@@H]2c1ccc(O)cc1`, the composite z-score came out at 0.421.
Consider `C#CCNC(=O)[C@H](Cc1ccccc1)NC(=O)[C@@H](N=[N+]=[N-])C(C)C`, for which the composite z-score came to 0.0338.
In turn, `COc1c(C)cc(-c2cc3c(c(-c4ccccc4)n2)[Si](C(C)C)(C(C)C)OC3)cc1C` yielded a composite z-score of -0.154.
Same read-out and setting: to `CN(C)CCCCNC(=O)[C@H]1C[C@H]2C(=O)N[C@@H](CCCCN(C)C)C(=O)N2[C@H]1c1cccc(OCCO)c1` belongs 0.518.
With `COC(=O)C1(Cc2ccccc2)C=C2C(=C(C(C)C)C(=O)C2C)CN1` (configuration not stated), the composite z-score is 0.6.
Same read-out and setting: under `[N-]=[N+]=NCc1ccccc1C[C@@]1(C(N)=O)N=C(c2ccc(OCCCO)cc2)O[C@@H]1c1ccccc1CN=[N+]=[N-]` stands 0.383; under `C=CCNC(=O)[C@@H]1[C@H]2C(=O)O[C@H](c3ccccc3)[C@H](c3ccccc3)N2[C@H](c2ccccc2OCCO)[C@@]12C(=O)N(C(=O)OCCOC)c1ccc(C#CC3=CCCCC3)cc12`, -0.218; under `[N-]=[N+]=NCc1ccccc1C[C@@]1(C(=O)NCCN2CCOCC2)N=C(c2ccc(OCCCO)cc2)O[C@@H]1c1ccccc1N=[N+]=[N-]`, 0.276.
On the same count and under the same terms, to `O=C1OCC=C[C@H]2OC34C=CCN(c5ccc(Cl)cc5)C(=O)[C@H]3N(CCCCCO)C(=O)[C@@H]4[C@@H]12` (some centres not stated) belongs 0.406; to `CN(C)C(=O)[C@]1(CCC(=O)OC(C)(C)C)N=C(c2ccc(OCCCO)cc2)O[C@@H]1c1ccccc1`, 0.264; to `CCCNC(=O)[C@@]1(c2ccc([N+](=O)[O-])cc2)CC(=O)N(C2CCCCC2)[C@@H]1c1ccc(CO)cc1I`, 0.521.
`COC(=O)C[C@H]1O[C@]2(C(=O)N(C)c3ccccc32)[C@@H](C)[C@@H]1[Si](C)(C)c1ccc(C)cc1`: the composite z-score is 0.218.
The same measure, in the same setting: under `COCCOC(=O)N1C(=O)[C@@]2(c3cc(C#CC4(O)CCCCCC4)ccc31)[C@H](c1ccccc1OCCO)N1[C@H](c3ccccc3)[C@H](c3ccccc3)OC(=O)[C@H]1[C@@H]2C(N)=O` stands -0.394; under `CO[C@H]1O[C@H](CO)[C@@H](OC(=O)c2ccc(Br)cc2)[C@@H]2OC(=O)[C@@H](Cc3ccc4ccccc4c3)C/C=C/C[C@H](Cc3ccc4ccccc4c3)C(=O)O[C@@H]12`, 0.547; under `COCCCNC(=O)[C@]1(Cc2ccccc2N=[N+]=[N-])N=C(c2ccc(OCCCO)cc2)O[C@@H]1c1ccccc1N=[N+]=[N-]`, -0.0886.
Still for that read-out and setting: under `C=CCOC(=O)[C@H]1[C@@H]2C(=O)O[C@@H](c3ccccc3)[C@@H](c3ccccc3)N2[C@@H](c2ccc(OCCOC(=O)[C@H]3C[C@H]4C(=O)N[C@@H](CCCC[N+](C)(C)C)C(=O)N4[C@H]3c3cccc(OCCO)c3)cc2)[C@]12C(=O)Nc1ccc(I)cc12` stands 0.072; under `COc1ccc(NN2C(C(O)c3ccco3)C=CC3C(=O)N(C4CCCCC4)C(=O)C32)cc1` (configuration not stated), 0.564; under `O=C1NC(=O)C2C1C=CC(C(O)c1ccc(Br)cc1)N2Nc1ccccn1` (configuration not stated), 0.74.
On to `C[C@]1(C(=O)O)c2ccccc2C(=O)N(Cc2ccccc2)[C@H]1c1ccc(CO)cc1`, for which the composite z-score is -0.581.
In the case of `COCCOC(=O)N1C(=O)[C@@]2(c3cc(C#CC4(O)CCCCCC4)ccc31)[C@H](C(N)=O)[C@H]1C(=O)O[C@H](c3ccccc3)[C@H](c3ccccc3)N1[C@@H]2c1ccc(O)cc1`, the composite z-score was 0.298.
Compound `CCN(CC)c1ccc(N2CC=CC34O[C@@H]5/C=C\CCC(C)OC(=O)C5[C@H]3C(=O)N(CCO)[C@@H]4C2=O)cc1` (some centres not stated) showed a composite z-score of 0.711.
For the compound `CCOC(=O)C[C@H]1[C@H](OC(=O)c2ccccc2-c2ccccc2)[C@@H](NC(=O)CC(C)C)c2cc(OCCCO)ccc2N1C(=O)c1ccc2ccccc2n1`, the composite z-score is 0.452.
Turning to `O=C1O[C@@H](c2ccccc2)[C@@H](c2ccccc2)N2[C@@H](c3ccccc3OCCO)[C@]3(C(=O)Nc4ccc(C#CC5=CCCCC5)cc43)[C@@H](C(=O)NC[C@H](O)c3ccccc3)[C@H]12`, the composite z-score was 0.182.
For `C=CCOC(=O)[C@@H]1[C@H]2C(=O)O[C@H](c3ccccc3)[C@H](c3ccccc3)N2[C@H](c2ccc(OCCOC(=O)[C@H]3C[C@H]4C(=O)N[C@@H](CC(C)C)C(=O)N4[C@H]3c3ccc(O)cc3)cc2)[C@@]12C(=O)Nc1ccc(I)cc12`, the composite z-score was 0.103.

These data come from PubChem BioAssay.
